Reference: PubChem BioAssay (EPA / NIEHS)
Inconclusive results are not listed. The source made the active and inactive calls. How the source made its calls, unless noted: active means hit-call score of the fitted dose curve at least 0.9, where 1 is the maximum; inconclusive means response in the unintended direction; inactive means score below 0.9.

What was measured:
[1] = Tanguay_ZF_120hpf_PE_legacy: (Legacy) Oregon State University Tanguay Lab 120 Hour Post-fertilization zebrafish Assay for Pericardial Edema (AID 2283640);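 on AC50: potency for increased incidence of pericardial edema versus DMSO baseline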
Method in brief: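 Embryos from wild-type 5D adults were staged, then dosed in 0.64% DMSO. They were kept sealed in the dark at 28C until 120 hpf. Pericardial edema was then recorded as present or absent.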

[2] = Tanguay_ZF_120hpf_BRAI_legacy: (Legacy) Oregon State University Tanguay Lab 120 Hour Post-fertilization zebrafish Assay for Brain Malformation (AID 2283641)
Method in brief: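 Wild-type 5D larvae, static waterborne exposure to 120 hpf, 28C, 0.64% v/v DMSO. Brightfield scoring of brain defects, binary; dead embryos excluded. Positive ctrl 5uM trimethyltin chloride.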

[3] = Tanguay_ZF_120hpf_SOMI_legacy: (Legacy) Oregon State University Tanguay Lab 120 Hour Post-fertilization zebrafish Assay for Somite Malformation (AID 2283647)
Method in brief: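 Read-out: presence or absence of somite malformation in 120 hpf larvae, gain-of-signal relative to DMSO baseline. Embryos lacked chorion (pronase, 4 hpf) and were exposed statically from 6 hpf at 28C; dead larvae not scored.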

[4] = Tanguay_ZF_120hpf_PFIN_legacy: (Legacy) Oregon State University Tanguay Lab 120 Hour Post-fertilization zebrafish Assay for Pectoral Fin Malformation (AID 2283648);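 further: each larva judged yes or no for fin defect by brightfield with dead larvae skipped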
Method in brief: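 Binary pectoral fin malformation call at 120 hpf by brightfield microscopy; 5D wild-type zebrafish, chorion removed at 4 hpf, one embryo per well from 6 hpf, static exposure at 28C; DMSO (0.64% final) as baseline.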

[5] = Tanguay_ZF_120hpf_CFIN_legacy: (Legacy) Oregon State University Tanguay Lab 120 Hour Post-fertilization zebrafish Assay for Caudal Fin Malformation (AID 2283649)
Method in brief: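 Binary presence or absence of caudal fin malformation at 120 hpf, read by brightfield microscopy, with DMSO as baseline. Larvae came from 5D wild-type embryos exposed statically from 6 hpf at 28C after pronase dechorionation.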

[6] = Tanguay_ZF_120hpf_PIG_legacy: (Legacy) Oregon State University Tanguay Lab 120 Hour Post-fertilization zebrafish Assay for Pigmentation Malformation (AID 2283650);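 further: dechorionated Tropical 5D zebrafish embryos exposed singly from 6 to 120 hpf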
Method in brief: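 Brightfield scoring of pigmentation malformation at 120 hpf, recorded as binary present/absent per larva. Exposure: dechorionated 5D wild-type embryos, one per well, static from 6 hpf at 28C, final DMSO 0.64% (vol/vol). Dead embryos not scored.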

[7] = Tanguay_ZF_120hpf_CIRC_legacy: (Legacy) Oregon State University Tanguay Lab 120 Hour Post-fertilization zebrafish Assay for Circulatory Malformation (AID 2283651)
Method in brief: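 Binary circulatory-malformation call at 120 hpf via brightfield imaging, relative to DMSO controls. Embryos (5D strain, chorion removed) received static, light-shielded exposure at 28C.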

[8] = Tanguay_ZF_120hpf_OTIC_legacy: (Legacy) Oregon State University Tanguay Lab 120 Hour Post-fertilization zebrafish Assay for Otic Vesicle Malformation (AID 2283639)
Method in brief: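 Wild-type zebrafish larvae, whole-embryo exposure from early stage to 120 hpf at 28C. Binary brightfield scoring of otic vesicle morphology, fitted in the positive direction against the DMSO baseline.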

[9] = read-out: solute carrier (SLC22A6), SLC22A6 (gene 9356); test: LTEA_HepaRG_SLC22A6: Life Technologies and Expression Analysis (LTEA) Assay for solute carrier (SLC22A6) using HepaRG (AID 2283653; active means hit-call score of the fitted dose curve at least 0.9, where 1 is the maximum; inactive means score below 0.9); conditions: mRNA level, 48 h; actives raise or lower the signal
Method in brief: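 Read-out is SLC22A6 transcript level by qRT-PCR, normalised to three housekeeping genes and fitted for gain or loss relative to 0.5% DMSO vehicle. Human HepaRG cells received chemicals at up to 100 uM for 48 h.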

[10] = read-out: kallikrein-3 (KLK3), KLK3 (gene 354); test: LTEA_HepaRG_KLK3: Life Technologies and Expression Analysis (LTEA) Assay for kallikrein-3 (KLK3) using HepaRG (AID 2283652; active means hit-call score of the fitted dose curve at least 0.9, where 1 is the maximum; inactive means score below 0.9); conditions: mRNA level, 48 h; actives raise or lower the signal
Method in brief: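 KLK3 transcript levels were measured by TaqMan qRT-PCR with normalisation to three housekeeping genes. HepaRG cultures received chemicals for 48 h at up to 100 uM (half-log, 8 points, 0.5% DMSO vehicle), fitted in both directions against DMSO.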

Measured: AC50

OCC(CO)(CO)CO
inactive: [1] | [2] | [3] | [4] | [5] | [6] | [7]

CCCCOC(=O)c1ccccc1
inactive: [8] | [1] | [3] | [5] | [6]

CCn1nc(C)c2c1C(=O)NCC(c1ccc(O)cc1)=N2
inactive: [2] | [3] | [4] | [5] | [6] | [7]

CC[C@H](C)C(=O)O[C@H]1C[C@H](O)C=C2C=C[C@H](C)[C@H](CC[C@@H](O)C[C@@H](O)CC(=O)O)[C@H]21
inactive: [1] | [2] | [3] | [4] | [5] | [7]

CCCCCCOC(=O)CC(CC(=O)OCCCCCC)(OC(=O)CCC)C(=O)OCCCCCC
inactive: [1] | [2] | [3] | [4] | [5] | [6] | [7]

OC[C@H]1O[C@@](CO)(O[C@H]2O[C@H](CO)[C@@H](O)[C@H](O)[C@H]2O)[C@@H](O)[C@@H]1O
inactive: [1] | [2] | [3] | [4] | [6]

CNC(C)=O
inactive: [1] | [2] | [4] | [5] | [6] | [7]

CCCCN1C(=O)[C@@H]([C@H](O)C2CCCCC2)NC(=O)C12CCN(Cc1ccc(Oc3ccc(C(=O)O)cc3)cc1)CC2
inactive: [1] | [2] | [3] | [4] | [5] | [6] | [7]

CCCCCCCC1CCC(=O)O1 (stereo not drawn)
inactive: [1] | [3] | [5] | [6] | [7]
active: [4] 51.5 µM

C=CCc1cc(S(=O)(=O)c2ccc(O)c(CC=C)c2)ccc1O
inactive: [1] | [2] | [3] | [4] | [5] | [6] | [7]

CC(C)CC(C)O (stereo not drawn)
inactive: [1] | [2] | [3] | [4] | [6]

CCOc1ccc2[nH]cc(C(=O)NCc3ccccc3)c(=O)c2n1
inactive: [1] | [2] | [3] | [4] | [5] | [6] | [7]

CCCOc1ccc(S(=O)(=O)N2CCN(CC)CC2)cc1-c1nc2c(CC)n(Cc3ccccn3)nc2c(=O)[nH]1
inactive: [1] | [2] | [4] | [5] | [6] | [7]

CC(C)C(=O)Nc1ccc([N+](=O)[O-])c(C(F)(F)F)c1
inactive: [1] | [2] | [3] | [4] | [5] | [6] | [7]

O=C(NO)C1(NS(=O)(=O)c2ccc(Oc3ccc(F)cc3)cc2)CCOCC1
inactive: [1] | [2] | [3] | [4] | [5] | [6] | [7]

CC1(C)C(=O)N(Cl)C(=O)N1Cl
inactive: [1] | [2] | [4] | [5] | [6] | [7]

CC(C)CCCCCCOC(=O)C1CCCCC1C(=O)OCCCCCCC(C)C (stereo not drawn)
inactive: [1] | [2] | [3] | [4] | [5] | [6] | [7]

CCOC(N)=O
inactive: [2] | [3] | [4] | [5] | [6] | [7]

O=C(O)c1cccc(C(=O)O)c1
inactive: [1] | [3] | [4] | [5] | [6] | [7]

Nc1ccn([C@@H]2O[C@H](CO)[C@@H](O)[C@@H]2O)c(=O)n1
inactive: [1] | [2] | [3] | [4] | [5] | [6] | [7]

OC(Cn1cncn1)(Cn1cncn1)c1ccc(F)cc1F
inactive: [1] | [4] | [5] | [6] | [7]

CCCCCCCCCC
inactive: [1] | [2] | [3] | [5] | [6] | [7]

COc1cc2c(c(OC)c1OC)-c1ccc(OC)c(=O)cc1[C@@H](NC(C)=O)CC2
inactive: [5] | [7] | [9]
active: [1] 26.2 µM | [3] 25.5 µM | [4] 21 µM | [6] 22.8 µM

CCCC(CCC)C(=O)O
inactive: [1] | [2] | [4] | [5] | [6] | [7] | [10] | [9]

c1ccc2cc3ccccc3cc2c1
inactive: [1] | [3] | [4] | [5] | [6] | [9]

OCCOCCOCCO
inactive: [2] | [4] | [5] | [6] | [7]

CCCCCCCCN(C)C
inactive: [2] | [3] | [4] | [5] | [6] | [7]

CCc1cccc(CC)c1N
inactive: [2] | [3] | [5] | [6] | [7]

O=c1[nH]cnc2c1ncn2[C@H]1CC[C@@H](CO)O1
inactive: [1] | [3] | [4] | [5] | [6] | [7]

Cn1c(=O)c2[nH]cnc2n(C)c1=O
inactive: [1] | [4] | [6] | [7]

O=C(O)c1cccc(C[C@@H]2COc3ccc(OCc4nc5cc(F)ccc5s4)cc3[C@@H]2O)c1
active: [1] 0.953 µM
inactive: [2] | [3] | [4] | [5] | [7]

O=S(=O)(O)c1ccc(N=Nc2c(O)ccc3cc(S(=O)(=O)O)ccc23)cc1
inactive: [1] | [2] | [3] | [4] | [6] | [7]

CCCCCOC(C)=O
inactive: [1] | [2] | [3] | [5] | [6] | [7]

c1ccc(C(O[C@@H]2CCCN(CCc3ccc4c(c3)OCO4)C2)c2ccccc2)cc1
inactive: [3] | [7]
active: [1] 36 µM | [2] 42 µM | [4] 33.4 µM | [5] 37.2 µM | [6] 42.4 µM

O=C(O)c1ccc2c(c1)nc(C(=O)NC1CCN(C3CC3)CC1)n2Cc1cc(-c2ccc(Cl)s2)on1
inactive: [1] | [2] | [3] | [4] | [5] | [6] | [7]

C=CN1CCCC1=O
inactive: [3] | [4] | [6]

NC(N)=O
inactive: [3] | [4] | [5] | [6]
